Experimental findings from PubChem BioAssay (Tox21) are described below.

A number with no mark means an inactive call. Results filed as inconclusive are left out. The source made the active and inactive calls. Unless noted, calls come from the whole dose curve; as a rule, active = well fitted curve in the direction sought with a large enough effect in the repeat runs; inconclusive = weak or mixed curves; inactive = no such curve, though single readings can be large; an effect the other way counts as inactive or inconclusive.

Test [1] deals with Progesterone receptor (Homo sapiens) (UniProt P06401). Briefly: qHTS assay to identify small molecule agonists of the progesterone receptor (PR) signaling pathway (AID 1346784; calls by dose curve; note: nearly all actives have a fitted effect of over 30% in size). The gist of the method: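 Reporter assay, GripTite PR-UAS-bla HEK 293T cells: 16 hr exposure to DMSO-dissolved compounds at 37C, 5% CO2, in steroid-depleted (2% charcoal-stripped FBS) medium; beta-lactamase measured by FRET fluorescence.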
Chain of Progesterone receptor (Homo sapiens) (P06401 whole entry, looked up): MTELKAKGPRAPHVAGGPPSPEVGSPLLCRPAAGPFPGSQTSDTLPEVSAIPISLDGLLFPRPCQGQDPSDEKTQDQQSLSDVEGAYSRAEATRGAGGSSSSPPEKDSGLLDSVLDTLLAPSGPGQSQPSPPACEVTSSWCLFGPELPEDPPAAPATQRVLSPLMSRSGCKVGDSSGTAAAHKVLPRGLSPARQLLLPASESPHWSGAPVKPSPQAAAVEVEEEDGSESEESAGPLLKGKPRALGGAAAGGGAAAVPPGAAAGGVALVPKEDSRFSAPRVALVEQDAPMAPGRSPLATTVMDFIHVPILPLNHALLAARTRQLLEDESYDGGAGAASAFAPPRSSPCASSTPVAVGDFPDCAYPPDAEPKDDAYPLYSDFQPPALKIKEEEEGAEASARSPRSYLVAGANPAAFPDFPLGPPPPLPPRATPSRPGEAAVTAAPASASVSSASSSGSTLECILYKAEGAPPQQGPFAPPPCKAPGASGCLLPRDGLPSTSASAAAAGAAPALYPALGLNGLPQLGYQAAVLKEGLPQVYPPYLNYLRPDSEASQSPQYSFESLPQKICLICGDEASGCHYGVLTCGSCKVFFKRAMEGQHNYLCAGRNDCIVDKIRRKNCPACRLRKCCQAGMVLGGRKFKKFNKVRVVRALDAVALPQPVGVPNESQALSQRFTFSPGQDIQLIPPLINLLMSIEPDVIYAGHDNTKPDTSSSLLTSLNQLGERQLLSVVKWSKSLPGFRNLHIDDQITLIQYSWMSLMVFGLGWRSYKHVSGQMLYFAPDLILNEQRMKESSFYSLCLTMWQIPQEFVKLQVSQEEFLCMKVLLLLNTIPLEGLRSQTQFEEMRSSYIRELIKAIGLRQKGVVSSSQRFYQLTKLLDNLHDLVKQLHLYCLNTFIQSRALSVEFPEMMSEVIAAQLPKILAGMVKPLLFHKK

For test [2] the target is unchanged. Briefly: qHTS assay to identify small molecule antagonists of the progesterone receptor (PR) signaling pathway (AID 1346795; active = well fitted inhibition curve with a large enough effect in the signal ratio in the repeat runs, not every such curve was filed as active; the % refers to the signal ratio). In short, it runs like this: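 Stimulus R5020 at 1 nM final; cells HEK293T PR-UAS-bla; medium with 2% charcoal-stripped FBS; compound exposure 16 hr at 37C, 5% CO2; detection by FRET beta-lactamase substrate, 2 hr, room temperature.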

Test [3] can be described thus: qHTS assay to identify small molecule antagonists of the progesterone receptor (PR) signaling pathway - cell viability counter screen (AID 1346798). Note: series mostly up to about 92 µM; nearly all actives have a fitted effect of over 50% in size. In short, it runs like this: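 In the same plates used for the beta-lactamase readout, cell viability of compound- and R5020-treated PR-UAS-bla HEK293T cells (16 hr, 37C) was assessed by CellTiter-Glo luminescence.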
On the technique in general: qHTS replaces the single test concentration by a dilution series.

A short description of test [4]: qHTS assay to identify small molecule agonists of the progesterone receptor (PR) signaling pathway - cell viability counter screen (AID 1346799; calls by dose curve; note: nearly all actives have a fitted effect of over 45% in size). The gist of the method: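 Multiplexed viability read: CellTiter-Glo luminescence, 30 min RT, following LiveBLAzer FRET measurement on PR-UAS-bla HEK293T cells exposed to compounds 16 hr.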
Test [5] is described as follows: qHTS assay to identify small molecule antagonists of the TGF-beta/Smad signaling pathway - cell viability counter screen (AID 1346824). Note: nearly all actives have a fitted effect of over 50% in size. The gist of the method: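 SBE-bla HEK 293T cells were plated overnight at 37 C, then given compounds in DMSO plus TGF-beta1 (added as 0.25 ng/mL solution) for 5 hr. After the bla read, CellTiter-Glo was added to the same wells and luminescence read after 30 min at room temperature.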

Test [6] is described as follows: qHTS assay to identify small molecule agonists of the TGF-beta/Smad signaling pathway - cell viability counter screen (AID 1346829). Note: top concentration of the series differs between compounds; nearly all actives have a fitted effect of over 45% in size. The gist of the method: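 In parallel with the Smad reporter read, viability of HEK 293T cells stably carrying SBE-bla is quantified by ATP luminescence following 5 hr compound treatment.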
Test [7] can be described thus: qHTS assay to identify small molecule agonists of the TGF-beta/Smad signaling pathway (AID 1346859; active = well fitted activation curve with a large enough effect in the signal ratio in the repeat runs, not every such curve was filed as active; the % refers to the signal ratio; note: series mostly up to about 77 µM). In short, it runs like this:
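Screening used HEK 293T SBE-bla cells at 4,000/well. Test agents: 5 hr, 37 C. Detection: FRET substrate, 2 hr RT, then excitation 405 nm with emissions at 460 and 530 nm.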

In test [8] the target is Thyrotropin-releasing hormone receptor (Homo sapiens) (UniProt P34981). Briefly: qHTS assay to identify small molecule antagonists of the thyrotropin-releasing hormone receptor (TRHR) signaling pathway (AID 1346877; active = well fitted inhibition curve with a large enough effect in the repeat runs, not every such curve was filed as active; note: series mostly up to about 51 µM). In short, it runs like this:
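Overnight-plated (18 h, 37 °C) HEK293 cells expressing TRHR were dye-loaded 2 h, treated with compound, then stimulated with TRH at 1 nM final. Fluorescence intensity was captured every second for 3 min.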

Test [9] shares this target. Briefly: qHTS assay to identify small molecule agonists of the thyrotropin-releasing hormone receptor (TRHR) signaling pathway (AID 1346891; calls by dose curve; note: series mostly up to about 58 µM). The gist of the method:
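Readout was intracellular calcium fluorescence in TRHR-Hek293 cells. Cells were incubated 18 h, dye-loaded 2 h at 37 °C, and treated with compound in agonist mode.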

A short description of test [10]: Human pregnane X receptor (PXR) small molecule agonists, qHTS cell viability counter screen (AID 1346977). Note: nearly all actives have a fitted effect of over 50% in size. The gist of the method: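 In each well, the PXR reporter HepG2 line was checked for viability: CellTiter-Fluor reagent added 23hr post-dosing, fluorescence read after 1hr incubation at 37C.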
Test [11] is described as follows: Caspase-3/7 induction in CHO-K1 cells by small molecules, qHTS cell viability counter screen (AID 1346979). Note: nearly all actives have a fitted effect of over 35% in size. In short, it runs like this:
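Following a 5hr settling period, CHO-K1 cells at 1,500 per well received DMSO-dissolved compounds. Cell viability was quantified 16hr later by CellTiter-Fluor fluorescence, measured after 1hr with reagent at 37C.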

The nature of test [12]: Caspase-3/7 induction in CHO-K1 cells by small molecules, qHTS assay (AID 1346980). Note: nearly all actives have a fitted effect of over 15% in size. In short, it runs like this: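 Wild-type cells were seeded at 1,500 per well and settled 5 hr at 37 C, 5% CO2, then exposed to DMSO-dissolved compounds for 17 hr. Caspase-Glo 3/7 reagent was added, and luminescence was read after 30min at room temperature.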
A short description of test [13]: Caspase-3/7 induction in HepG2 cells by small molecules, qHTS cell viability counter screen (AID 1346981). Note: series mostly up to about 92 µM; nearly all actives have a fitted effect of over 30% in size. The gist of the method: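 Treatment of HepG2 cells with DMSO-delivered compounds ran 16 hr at 37 C following a 5-hr pre-incubation of 2,000 cells/well. CellTiter-Fluor fluorescence, read after 1 hr, served as the viability measure in a qHTS format.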
Test [14] has as its target Nuclear receptor subfamily 1 group I member 2 (Homo sapiens) (UniProt O75469). As to the kind of experiment: Human pregnane X receptor (PXR) small molecule agonists, qHTS assay (AID 1346982). Note: nearly all actives have a fitted effect of over 35% in size. In short, it runs like this:
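Stable HepG2 line reporting PXR-mediated CYP3A4 expression via luciferase. Treatment: 24 hr with compounds in DMSO at 37 C. Detection: ONE-Glo luminescence.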

Test [15] deals with Nuclear receptor subfamily 1 group I member 2 (Rattus norvegicus) (UniProt Q9R1A7). Briefly: Rat pregnane X receptor (rPXR) activation by small molecules, qHTS assay (AID 1346983). Note: nearly all actives have a fitted effect of over 20% in size. As to conditions: rPXR luciferase reporter cells, One-Glo luminescence, 24 h; active compounds read high. The gist of the method: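 Cell-based rPXR luciferase reporter assay, 2,000 cells per well, rested 5hr at 37 C before compound addition in DMSO, then 24 hr at 37 C. One-Glo reagent was added and luminescence read after 30 min at room temperature.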
Chain of Nuclear receptor subfamily 1 group I member 2 (Rattus norvegicus) (Q9R1A7 whole entry, looked up): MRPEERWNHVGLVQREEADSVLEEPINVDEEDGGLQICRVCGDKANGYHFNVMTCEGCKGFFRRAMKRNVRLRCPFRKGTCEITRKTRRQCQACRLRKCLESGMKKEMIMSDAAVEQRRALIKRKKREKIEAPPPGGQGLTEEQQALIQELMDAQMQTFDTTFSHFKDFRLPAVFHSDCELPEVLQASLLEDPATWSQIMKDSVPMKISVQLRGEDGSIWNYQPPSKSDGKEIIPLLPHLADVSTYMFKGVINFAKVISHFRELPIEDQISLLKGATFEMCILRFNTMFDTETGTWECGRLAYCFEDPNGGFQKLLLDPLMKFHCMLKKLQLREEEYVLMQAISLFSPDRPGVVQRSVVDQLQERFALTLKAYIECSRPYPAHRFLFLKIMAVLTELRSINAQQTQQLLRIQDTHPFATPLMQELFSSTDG

Test [16] addresses Nuclear receptor subfamily 1 group I member 2 (Homo sapiens) (UniProt O75469). As to the kind of experiment: Human pregnane X receptor (PXR) activation by small molecules, qHTS assay (AID 1346985). Note: nearly all actives have a fitted effect of over 40% in size. The gist of the method:
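DPX-2 cells (HepG2 co-transfected with a PXR response element and a CYP3A4-promoter luciferase construct) were seeded at 2,000 per well, rested 5 hr at 37C, then exposed to DMSO-dissolved compounds for 24 hr. Activation was read as luciferase luminescence.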

In test [17] the target is Cytochrome P450 2C19 (Homo sapiens) (UniProt P33261). As to the kind of experiment: Cytochrome P450 Family 2 Subfamily C Member 19 (CYP2C19) small molecule antagonists: luciferase reporter qHTS assay (AID 1671197). Note: nearly all actives have a fitted effect of over 65% in size. Note: potency is the fitted concentration of half-maximal effect. In short, it runs like this: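 Compounds were tested on CYP2C19 activity via proluciferin conversion to luciferin. The 37C, 1 h reaction followed NADPH addition; detection reagent stopped it.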
Chain of Cytochrome P450 2C19 (Homo sapiens) (P33261 whole entry, looked up): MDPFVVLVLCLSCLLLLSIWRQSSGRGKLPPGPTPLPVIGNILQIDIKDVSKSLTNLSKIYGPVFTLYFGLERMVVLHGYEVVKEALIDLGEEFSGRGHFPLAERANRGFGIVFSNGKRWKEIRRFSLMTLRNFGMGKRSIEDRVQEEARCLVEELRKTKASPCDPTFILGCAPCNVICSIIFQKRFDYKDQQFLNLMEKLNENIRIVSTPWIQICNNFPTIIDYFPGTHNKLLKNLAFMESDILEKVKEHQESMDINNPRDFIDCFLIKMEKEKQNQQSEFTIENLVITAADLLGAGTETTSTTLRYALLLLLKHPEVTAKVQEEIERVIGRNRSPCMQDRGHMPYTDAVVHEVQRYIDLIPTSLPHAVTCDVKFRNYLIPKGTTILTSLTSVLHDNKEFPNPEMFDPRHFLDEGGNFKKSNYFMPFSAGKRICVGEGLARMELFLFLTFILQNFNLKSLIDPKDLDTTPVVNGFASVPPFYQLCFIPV

Test [18] can be described thus: Caspase-3/7 induction in HepG2 cells by small molecules, qHTS assay (AID 1346978). Note: nearly all actives have a fitted effect of over 15% in size. The gist of the method: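 Wild-type HepG2 cells (2,000/well) were settled 5 h at 37 C, 5% CO2, then exposed to compounds in DMSO for 17 h. Caspase-3/7 activity was read by luminescence 30 min after adding Caspase-Glo 3/7 reagent at room temperature.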
Test [19] has as its target Cytochrome P450 2D6 (Homo sapiens) (UniProt P10635). As to the kind of experiment: Cytochrome P450 Family 2 Subfamily D Member 6 (CYP2D6) small molecule antagonists: luciferase reporter qHTS assay (AID 1671196). Note: series mostly up to about 120 µM; nearly all actives have a fitted effect of over 50% in size. In short, it runs like this:
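Chemicals tested for interference with CYP2D6 activity; proluciferin substrate, NADPH regeneration, 1 h at room temperature, luminescent detection.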
Background: Reporter assays use an easily measured gene product as a stand-in for the process of interest.

For test [20], the target named is Nuclear receptor subfamily 1 group I member 2 (Homo sapiens) (UniProt O75469). As to the kind of experiment: CYP3A4 induction through human pregnane X receptor (PXR) by small molecules, qHTS assay (AID 1346984). Note: nearly all actives have a fitted effect of over 40% in size. The gist of the method:
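After 24 h at 37C with compound, DPX-2 cells (HepG2, co-transfected PXR response element and CYP3A4 promoter-luciferase) got 3uM final P450-Glo Luciferin-IPA for 3 h; One-Glo luminescence followed.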
% is set by controls: 0 for no effect and ±100 for the full control effect.

Chain of Thyrotropin-releasing hormone receptor (Homo sapiens) (P34981 whole entry, looked up): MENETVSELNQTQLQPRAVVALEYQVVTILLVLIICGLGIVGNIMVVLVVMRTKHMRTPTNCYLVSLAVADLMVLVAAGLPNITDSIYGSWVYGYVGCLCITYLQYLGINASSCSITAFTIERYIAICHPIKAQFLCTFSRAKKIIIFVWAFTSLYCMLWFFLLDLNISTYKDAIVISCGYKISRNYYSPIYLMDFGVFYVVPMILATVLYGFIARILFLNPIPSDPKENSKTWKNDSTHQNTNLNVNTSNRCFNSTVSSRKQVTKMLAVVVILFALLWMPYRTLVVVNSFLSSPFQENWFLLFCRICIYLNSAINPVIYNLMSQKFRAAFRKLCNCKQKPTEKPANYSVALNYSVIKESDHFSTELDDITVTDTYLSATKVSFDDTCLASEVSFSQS
Chain of Nuclear receptor subfamily 1 group I member 2 (Homo sapiens) (O75469 whole entry, looked up): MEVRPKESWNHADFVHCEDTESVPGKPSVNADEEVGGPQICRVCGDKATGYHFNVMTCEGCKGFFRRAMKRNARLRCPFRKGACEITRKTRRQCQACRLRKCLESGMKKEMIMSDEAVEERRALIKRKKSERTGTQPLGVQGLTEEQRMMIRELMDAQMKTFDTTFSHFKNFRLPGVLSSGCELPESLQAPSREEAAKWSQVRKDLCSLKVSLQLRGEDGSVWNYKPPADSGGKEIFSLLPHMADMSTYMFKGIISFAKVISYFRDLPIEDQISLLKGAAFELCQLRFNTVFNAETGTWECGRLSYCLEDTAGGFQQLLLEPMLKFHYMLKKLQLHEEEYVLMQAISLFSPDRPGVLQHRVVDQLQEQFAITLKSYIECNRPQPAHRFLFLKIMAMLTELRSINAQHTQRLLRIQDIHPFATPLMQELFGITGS
Chain of Cytochrome P450 2D6 (Homo sapiens) (P10635 whole entry, looked up): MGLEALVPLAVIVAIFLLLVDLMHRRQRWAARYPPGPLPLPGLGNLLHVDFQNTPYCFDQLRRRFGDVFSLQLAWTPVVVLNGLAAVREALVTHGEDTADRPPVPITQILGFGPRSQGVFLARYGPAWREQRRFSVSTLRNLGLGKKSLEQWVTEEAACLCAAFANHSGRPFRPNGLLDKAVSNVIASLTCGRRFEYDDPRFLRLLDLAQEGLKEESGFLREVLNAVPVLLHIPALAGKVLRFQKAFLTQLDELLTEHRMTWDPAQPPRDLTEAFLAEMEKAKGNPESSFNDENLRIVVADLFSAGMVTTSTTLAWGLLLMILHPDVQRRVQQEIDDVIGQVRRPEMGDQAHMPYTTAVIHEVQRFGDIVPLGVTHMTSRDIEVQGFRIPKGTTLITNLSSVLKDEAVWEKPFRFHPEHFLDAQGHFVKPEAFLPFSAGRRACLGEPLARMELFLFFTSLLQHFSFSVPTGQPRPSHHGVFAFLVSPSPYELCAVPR

`C[C@H](N)[C@H](O)c1cccc(O)c1`: the Potency result in test [1], in test [2], in test [3], in test [4], in test [10] and in test [11] was “inactive” throughout. Further, the Potency entry in [13], in test [14], in test [16] and in test [17] was “inactive” each time. Further, the call in test [5], in [6], in test [7], in test [8], in [9] and in test [12] was inactive. In addition, in test [15], the max activation is -0.575%.
Take `C=C(C)C(=O)OCCN(CC)CC`: the Potency result in test [1], in [2], in [3], in test [4], in [10] and in test [18] was “inactive” throughout. Moreover, the Potency entry in test [11], in test [13], in test [14], in test [19] and in test [17] was “inactive” each time. The outcome in [5], in test [6], in test [7], in [8], in test [9] and in [12] was inactive.
For the molecule `O=C(O)c1cc(Br)c(O)c(Br)c1`, the Potency entry in test [1], in [2], in test [3], in test [4], in [10] and in test [18] was “inactive” each time. The Potency entry in test [11], in [13] and in test [14] was “inactive” throughout. For the same molecule, the result in test [5], in test [6], in test [7], in [8], in test [9] and in [12] was inactive. In addition, the Potency in test [17] was 7.96 µM (active).
With `CC(CO)c1ccccc1` (centres undefined), the Potency result in [1], in test [2], in test [3], in test [4], in test [10] and in test [18] was “inactive” throughout. Also, the Potency entry in test [11], in test [13], in test [19] and in [17] was “inactive” throughout. Further, the outcome in test [5], in test [6], in [7], in test [8], in test [9] and in [12] was inactive.
`O=C(O)CCSSCCC(=O)O`: the Potency entry in [1], in [2], in test [3], in test [4], in test [10] and in [18] was “inactive” each time. Besides, the Potency result in test [11], in [13], in [14] and in test [17] was “inactive” throughout. Also, the molecule was called inactive in [5], in [6], in test [7], in test [8], in test [9] and in test [12].
Regarding `O=C(O)c1cc(Cl)cc([N+](=O)[O-])c1Cl`, the Potency entry in test [1], in test [2], in test [3], in test [4], in [10] and in test [11] was “inactive” throughout. In addition, the Potency result in test [13], in [14] and in test [17] was “inactive” each time. Also, the molecule was called inactive in [5], in [6], in [7], in [8] and in test [12].
Regarding `CC(=O)NCCCCCC(=O)O`, the Potency entry in [1], in [2], in [3], in test [4], in test [10] and in test [18] was “inactive” in each case. The Potency entry in [11], in test [13], in test [14], in test [20], in test [16] and in test [19] was “inactive” each time. In addition, the Potency entry in [17] was “inactive”. In addition, the molecule was called inactive in test [5], in [6], in test [7], in [9] and in test [12]. The max activation in test [15] is 0.55%.
Turning to `OCCC(F)(F)C(F)(F)C(F)(F)C(F)(F)C(F)(F)C(F)(F)C(F)(F)C(F)(F)F`, the Potency result in test [1], in test [2], in test [3], in test [4], in [10] and in test [18] was “inactive” in each case. Also, the Potency entry in test [13], in test [19] and in [17] was “inactive” in each case. Also, the molecule was called inactive in test [5], in test [6], in test [7], in [9] and in [12].
